Data reported in the supplement of paper PMC10849652.
About 7,900 targets were measured; listed, in parts, are those with a hit and a random draw of the rest. About 0.6% of all pairs of compound and target were hits. Values without a mark were called inactive.

What was measured:
Assay in all cases: log2 fold change, soluble protein after heating vs DMSO (PISA); higher = thermal stabilisation; K562 cells, 10 uM, 30 min; active = over 0.2 and 3.5 SD of the protein, either way, in both replicates (recomputed)
IRAK-1-4 Inhibitor I = compound: C1COCCN1CCN2C3=CC=CC=C3N=C2NC(=O)C4=CC(=CC=C4)[N+](=O)[O-] [IRAK-1-4 Inhibitor I]
In short: (§1)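 Aliquots of K562 cells (2×10^6 cells/mL) treated with 10 μM compound for 30 min were heated for 3 min over 48°C-58°C. After pooling and extraction in PBS with 0.5% NP-40 at 4°C, soluble protein from a 21,000xg, 90 min spin was quantified by TMTpro 16plex LC-MS/MS with channel sums equalised. Thermal stability is expressed against control samples, from duplicates, as a log2 fold change.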

ibrutinib = compound: C=CC(=O)N1CCC[C@@H](n2nc(-c3ccc(Oc4ccccc4)cc3)c3c(N)ncnc32)C1 [ibrutinib]
In short: as §1

[1] = compound: CC(=O)c1cnc2ccc(-c3cc(Cl)c(O)c(Cl)c3)nc2c1N[C@H]1CC[C@H](CN(C)C)CC1
In short: as §1

ralimetinib = compound: CC(C)(C)Cn1c(N)nc2ccc(-c3[nH]c(C(C)(C)C)nc3-c3ccc(F)cc3)nc21 [ralimetinib]
In short: as §1

[2] = compound: CC(C)(O)CC(=O)NCCn1ccc2ncnc(Nc3ccc(Oc4cccc(C(F)(F)F)c4)c(Cl)c3)c21
In short: as §1

[3] = compound: CC(C)C1=C2N=C(C=C(N2N=C1)NCC3=CC=CC=C3)NCCCCCCN
In short: as §1

[4] = compound: CC(C)C[C@@H](C=O)NC(=O)[C@H](CC(C)C)NC(=O)[C@H](CC(C)C)NC(=O)OCc1ccccc1
In short: as §1

pinometostat = compound: CC(C)N(C[C@H]1O[C@@H](n2cnc3c(N)ncnc32)[C@H](O)[C@@H]1O)[C@H]1C[C@@H](CCc2nc3cc(C(C)(C)C)ccc3[nH]2)C1 [pinometostat]
In short: as §1

[5] = compound: CC1=C(C(CC(=O)N1)C2=CC=C(C=C2)C(F)(F)F)C(=O)NC3=C(C=C4C(=C3)C=NN4)F
In short: as §1

[6] = compound: CC1=C(C2=C(C=C1)C(=O)C3=CC=CC=C3N2CCCN)C
In short: as §1

[7] = compound: CC1=C(C=C(C=C1)NC(=O)C2=CC(=CC=C2)C(C)(C)C#N)NC3=CC4=C(C=C3)N=CN(C4=O)C
In short: as §1

[8] = compound: CC1=C(C=C(C=C1)NC(=O)C2=CC(=CC=C2)N(C)C)NC(=O)C3=CC=C(C=C3)O
In short: as §1

[9] = compound: CC1=CC=C(C=C1)SC2=C3C=C(SC3=CN=C2)C(=O)N
In short: as §1

[10] = compound: CC1=NC(=CC=C1)C2=C(N=C(N2)C(C)(C)C)C3=CC4=NC=CN=C4C=C3
In short: as §1

Nexturastat A = compound: CCCCN(Cc1ccc(C(=O)NO)cc1)C(=O)Nc1ccccc1 [Nexturastat A]
In short: as §1

vemurafenib = compound: CCCS(=O)(=O)Nc1ccc(F)c(C(=O)c2c[nH]c3ncc(-c4ccc(Cl)cc4)cc23)c1F [vemurafenib]
In short: as §1

[11] = compound: CCCS(=O)(=O)Nc1ccc(F)c(C(=O)c2c[nH]c3ncc(Cl)cc23)c1F
In short: as §1

[12] = compound: CCCc1cc(C)[nH]c(=O)c1CNC(=O)c1cc(-c2ccnc(N3CCN(C)CC3)c2)cc2c1cnn2C(C)C
In short: as §1

givinostat = compound: CCN(CC)Cc1ccc2cc(COC(=O)Nc3ccc(C(=O)NO)cc3)ccc2c1 [givinostat]
In short: as §1

barasertib = compound: CCN(CCCOc1ccc2c(Nc3cc(CC(=O)Nc4cccc(F)c4)[nH]n3)ncnc2c1)CCOP(=O)(O)O [barasertib]
In short: as §1

Chain of UniProt Q9BSJ8 (Q9BSJ8 whole entry, looked up): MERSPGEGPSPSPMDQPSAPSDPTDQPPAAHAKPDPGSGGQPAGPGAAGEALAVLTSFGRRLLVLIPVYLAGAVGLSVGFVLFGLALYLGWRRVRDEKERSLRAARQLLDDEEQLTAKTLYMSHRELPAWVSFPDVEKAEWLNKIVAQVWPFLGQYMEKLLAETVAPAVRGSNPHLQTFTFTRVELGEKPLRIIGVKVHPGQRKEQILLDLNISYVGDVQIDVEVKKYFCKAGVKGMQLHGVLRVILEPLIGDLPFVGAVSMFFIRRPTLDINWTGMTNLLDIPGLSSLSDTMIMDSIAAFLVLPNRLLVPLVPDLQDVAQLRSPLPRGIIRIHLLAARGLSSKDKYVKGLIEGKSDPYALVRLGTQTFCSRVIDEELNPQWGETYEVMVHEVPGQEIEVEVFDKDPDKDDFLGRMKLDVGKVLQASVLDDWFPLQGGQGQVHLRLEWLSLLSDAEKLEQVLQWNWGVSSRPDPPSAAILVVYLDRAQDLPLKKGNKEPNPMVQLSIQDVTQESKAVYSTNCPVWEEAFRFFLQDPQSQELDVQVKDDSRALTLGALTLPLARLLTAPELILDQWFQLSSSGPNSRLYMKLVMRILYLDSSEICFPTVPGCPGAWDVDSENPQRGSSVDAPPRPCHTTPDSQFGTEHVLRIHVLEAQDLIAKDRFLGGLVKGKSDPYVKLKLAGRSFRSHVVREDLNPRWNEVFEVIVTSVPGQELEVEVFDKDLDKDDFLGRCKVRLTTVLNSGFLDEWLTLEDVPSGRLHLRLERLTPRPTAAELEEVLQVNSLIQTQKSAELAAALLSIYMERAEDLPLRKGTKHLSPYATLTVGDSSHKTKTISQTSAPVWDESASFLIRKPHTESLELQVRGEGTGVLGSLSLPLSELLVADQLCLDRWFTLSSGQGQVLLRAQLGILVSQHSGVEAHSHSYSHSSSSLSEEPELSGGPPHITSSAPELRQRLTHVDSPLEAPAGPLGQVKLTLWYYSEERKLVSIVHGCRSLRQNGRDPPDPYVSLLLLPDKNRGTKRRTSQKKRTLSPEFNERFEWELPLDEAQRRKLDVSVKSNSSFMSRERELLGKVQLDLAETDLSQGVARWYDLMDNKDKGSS
Chain of UniProt Q7L576 (Q7L576 whole entry, looked up): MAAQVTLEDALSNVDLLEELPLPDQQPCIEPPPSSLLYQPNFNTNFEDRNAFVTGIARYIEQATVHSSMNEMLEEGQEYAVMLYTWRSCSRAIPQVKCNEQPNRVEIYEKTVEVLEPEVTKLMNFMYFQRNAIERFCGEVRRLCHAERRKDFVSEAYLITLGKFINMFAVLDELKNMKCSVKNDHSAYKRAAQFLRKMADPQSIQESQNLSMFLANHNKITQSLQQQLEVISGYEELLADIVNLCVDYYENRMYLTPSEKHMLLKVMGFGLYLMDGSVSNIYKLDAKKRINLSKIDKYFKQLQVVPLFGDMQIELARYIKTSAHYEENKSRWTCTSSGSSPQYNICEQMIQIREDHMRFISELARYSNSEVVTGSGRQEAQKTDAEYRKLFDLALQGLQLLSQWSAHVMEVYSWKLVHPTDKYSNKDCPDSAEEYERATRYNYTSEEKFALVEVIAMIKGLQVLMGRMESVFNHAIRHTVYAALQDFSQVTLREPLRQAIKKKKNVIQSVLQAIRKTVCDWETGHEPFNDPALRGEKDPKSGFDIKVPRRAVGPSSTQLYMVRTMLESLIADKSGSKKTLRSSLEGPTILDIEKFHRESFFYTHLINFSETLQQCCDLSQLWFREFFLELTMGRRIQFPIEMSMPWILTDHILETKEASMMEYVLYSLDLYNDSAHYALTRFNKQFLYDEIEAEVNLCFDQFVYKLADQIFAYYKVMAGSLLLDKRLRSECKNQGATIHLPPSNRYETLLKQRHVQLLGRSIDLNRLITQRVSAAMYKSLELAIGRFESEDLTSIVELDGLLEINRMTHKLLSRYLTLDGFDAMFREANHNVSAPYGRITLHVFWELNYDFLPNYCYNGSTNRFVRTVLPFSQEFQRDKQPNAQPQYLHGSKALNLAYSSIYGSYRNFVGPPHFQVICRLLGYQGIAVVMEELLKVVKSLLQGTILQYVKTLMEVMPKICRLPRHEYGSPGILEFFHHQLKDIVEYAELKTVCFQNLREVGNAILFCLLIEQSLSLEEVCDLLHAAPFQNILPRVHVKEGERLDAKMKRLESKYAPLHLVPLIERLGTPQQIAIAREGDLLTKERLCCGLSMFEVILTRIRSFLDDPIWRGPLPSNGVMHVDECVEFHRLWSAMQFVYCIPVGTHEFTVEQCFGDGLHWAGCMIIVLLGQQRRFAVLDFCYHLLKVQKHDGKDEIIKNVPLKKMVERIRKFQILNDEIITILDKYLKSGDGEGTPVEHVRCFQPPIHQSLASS
Chain of UniProt P34913 (P34913 whole entry, looked up): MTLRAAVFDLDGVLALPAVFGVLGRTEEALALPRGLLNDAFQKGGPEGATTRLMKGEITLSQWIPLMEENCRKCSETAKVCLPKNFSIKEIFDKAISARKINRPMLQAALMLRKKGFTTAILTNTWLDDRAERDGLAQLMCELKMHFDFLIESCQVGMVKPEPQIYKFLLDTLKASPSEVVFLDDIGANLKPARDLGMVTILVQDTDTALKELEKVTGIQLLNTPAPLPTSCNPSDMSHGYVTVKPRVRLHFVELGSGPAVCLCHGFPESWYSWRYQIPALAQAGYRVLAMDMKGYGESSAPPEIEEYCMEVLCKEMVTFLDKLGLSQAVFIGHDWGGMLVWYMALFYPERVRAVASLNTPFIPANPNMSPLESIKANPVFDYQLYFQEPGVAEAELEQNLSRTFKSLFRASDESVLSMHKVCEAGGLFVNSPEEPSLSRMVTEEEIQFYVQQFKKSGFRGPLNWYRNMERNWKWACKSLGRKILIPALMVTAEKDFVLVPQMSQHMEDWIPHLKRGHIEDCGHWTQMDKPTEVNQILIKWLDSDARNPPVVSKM
Chain of UniProt Q9H4H8 (Q9H4H8 whole entry, looked up): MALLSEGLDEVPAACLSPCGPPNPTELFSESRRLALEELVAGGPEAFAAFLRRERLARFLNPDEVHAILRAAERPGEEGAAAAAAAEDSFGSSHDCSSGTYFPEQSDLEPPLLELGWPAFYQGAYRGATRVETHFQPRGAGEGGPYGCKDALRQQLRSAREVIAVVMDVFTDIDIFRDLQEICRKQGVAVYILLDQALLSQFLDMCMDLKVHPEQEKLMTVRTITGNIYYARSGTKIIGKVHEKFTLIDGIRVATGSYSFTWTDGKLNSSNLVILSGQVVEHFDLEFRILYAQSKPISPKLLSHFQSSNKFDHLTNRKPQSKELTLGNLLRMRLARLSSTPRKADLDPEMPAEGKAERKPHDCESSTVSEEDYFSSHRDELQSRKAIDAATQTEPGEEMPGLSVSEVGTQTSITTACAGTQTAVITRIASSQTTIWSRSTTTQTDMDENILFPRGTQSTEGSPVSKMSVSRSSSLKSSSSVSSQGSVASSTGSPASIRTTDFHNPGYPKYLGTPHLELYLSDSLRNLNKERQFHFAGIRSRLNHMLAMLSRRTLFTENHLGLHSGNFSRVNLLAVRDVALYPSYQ
Chain of UniProt Q8N6R0 (Q8N6R0 whole entry, looked up): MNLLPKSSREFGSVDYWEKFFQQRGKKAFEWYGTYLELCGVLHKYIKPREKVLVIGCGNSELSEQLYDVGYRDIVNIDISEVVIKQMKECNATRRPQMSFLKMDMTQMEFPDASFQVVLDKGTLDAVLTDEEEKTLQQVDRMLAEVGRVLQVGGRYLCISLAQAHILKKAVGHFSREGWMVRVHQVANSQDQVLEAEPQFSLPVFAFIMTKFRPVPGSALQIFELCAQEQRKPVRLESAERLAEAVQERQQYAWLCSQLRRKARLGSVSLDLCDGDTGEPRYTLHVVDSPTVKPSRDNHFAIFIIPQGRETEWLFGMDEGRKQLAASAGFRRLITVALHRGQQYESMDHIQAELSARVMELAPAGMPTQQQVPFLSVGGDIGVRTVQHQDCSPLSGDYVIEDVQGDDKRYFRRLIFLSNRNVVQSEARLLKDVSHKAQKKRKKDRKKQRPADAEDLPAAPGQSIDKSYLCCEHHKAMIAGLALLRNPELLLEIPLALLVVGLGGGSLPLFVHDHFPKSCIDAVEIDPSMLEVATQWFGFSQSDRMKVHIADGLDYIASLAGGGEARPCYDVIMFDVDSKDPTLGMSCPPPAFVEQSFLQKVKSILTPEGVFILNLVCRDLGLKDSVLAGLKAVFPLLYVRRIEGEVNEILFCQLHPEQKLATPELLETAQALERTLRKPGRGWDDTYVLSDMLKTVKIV
Chain of UniProt Q8TAG9 (Q8TAG9 whole entry, looked up): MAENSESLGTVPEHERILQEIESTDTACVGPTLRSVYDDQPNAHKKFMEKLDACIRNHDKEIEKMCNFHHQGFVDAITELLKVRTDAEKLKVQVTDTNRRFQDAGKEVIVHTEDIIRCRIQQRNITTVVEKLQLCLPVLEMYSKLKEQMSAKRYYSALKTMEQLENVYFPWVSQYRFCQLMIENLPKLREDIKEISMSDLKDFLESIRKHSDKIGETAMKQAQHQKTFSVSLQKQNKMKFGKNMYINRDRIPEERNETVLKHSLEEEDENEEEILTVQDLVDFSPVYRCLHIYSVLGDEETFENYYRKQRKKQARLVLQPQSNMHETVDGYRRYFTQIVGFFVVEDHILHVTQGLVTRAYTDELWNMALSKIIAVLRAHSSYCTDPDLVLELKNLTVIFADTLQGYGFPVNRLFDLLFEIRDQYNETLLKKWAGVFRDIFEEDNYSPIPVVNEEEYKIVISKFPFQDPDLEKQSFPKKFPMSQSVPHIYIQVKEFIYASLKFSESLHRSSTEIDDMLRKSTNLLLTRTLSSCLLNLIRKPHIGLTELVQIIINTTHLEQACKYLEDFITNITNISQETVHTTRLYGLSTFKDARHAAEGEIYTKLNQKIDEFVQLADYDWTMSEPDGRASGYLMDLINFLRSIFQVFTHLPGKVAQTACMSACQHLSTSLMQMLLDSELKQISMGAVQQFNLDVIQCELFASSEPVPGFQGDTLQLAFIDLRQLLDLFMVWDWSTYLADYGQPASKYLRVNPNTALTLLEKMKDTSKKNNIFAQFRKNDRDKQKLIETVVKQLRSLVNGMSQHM

| Target | log2 fold change (IRAK-1-4 Inhibitor I) | log2 fold change (ibrutinib) | log2 fold change [1] | log2 fold change (ralimetinib) | log2 fold change [2] | log2 fold change [3] | log2 fold change [4] | log2 fold change (pinometostat) | log2 fold change [5] | log2 fold change [6] | log2 fold change [7] | log2 fold change [8] | log2 fold change [9] | log2 fold change [10] | log2 fold change (Nexturastat A) | log2 fold change (vemurafenib) | log2 fold change [11] | log2 fold change [12] | log2 fold change (givinostat) | log2 fold change (barasertib) |
| --- | --- | --- | --- | --- | --- | --- | --- | --- | --- | --- | --- | --- | --- | --- | --- | --- | --- | --- | --- | --- |
| EXOC2 (UniProt Q96KP1) | -0.092 | -0.018 | -0.048 | 0.08 | -0.052 | -0.43 (active) | 0.027 | 0.172 | -0.216 | 0.007 | -0.03 | -0.017 | 0.051 | 0.027 | 0.058 | 0.041 | 0.062 | 0.037 | 0.177 | 0.056 |
| EPHX2 (UniProt P34913) | 0.044 | 0.096 | -0.024 | -0.026 | -0.018 | 0.285 (active) | 0.012 | 0.144 | 0.073 | -0.006 | 0.112 | 0.129 | 0.031 | -0.017 | 0.193 | -0.012 | -0.025 | -0.075 | -0.014 | -0.029 |
| FAM83D (UniProt Q9H4H8) | 0 | -0.094 | 0.022 | 0.145 | -0.035 | -0.232 | -0.062 | 0.041 | -0.049 | 0.1 | 0.008 | -0.029 | 0.028 | 0.018 | 0.102 | 0.041 | 0.097 | 0.016 | 0.103 | 0.128 |
| DCAF6 isoform 3 (UniProt Q58WW2) | 0.025 | -0.004 | -0.018 | -0.022 | -0.022 | 0.056 | 0.023 | -0.004 | 0.015 | -0.034 | 0.016 | -0.035 | -0.034 | -0.037 | -0.041 | -0.032 | -0.047 | 0.011 | -0.058 | 0.008 |
| CTSV (UniProt O60911) | 0.032 | -0.002 | 0.09 | -0.035 | -0.005 | -0.917 (active) | 0.14 | 0.011 | -0.054 | 0.125 | 0 | 0.019 | 0 | -0.017 | -0.043 | -0.021 | -0.006 | -0.062 | 0.194 | 0.032 |
| ELOC (UniProt Q15369) | 0.017 | -0.011 | -0.018 | -0.027 | -0.07 | -0.032 | -0.042 | 0.008 | 0.002 | 0.165 | 0.016 | -0.034 | 0.008 | 0.001 | -0.027 | 0.017 | 0.031 | 0 | -0.035 | 0.026 |
| FADS1, A0A0A0MR51 | 0.085 | 0.015 | -0.07 | 0.017 | 0.355 (active) | -0.044 | 0.05 | 0.027 | -0.013 | 0.003 | 0.09 | -0.019 | 0.008 | 0.069 | -0.006 | -0.002 | 0.021 | -0.034 | -0.274 (active) | 0.031 |
| EXOC6 (UniProt Q8TAG9) | -0.046 | -0.007 | -0.014 | 0.102 | -0.084 | -0.397 (active) | 0.042 | 0.056 | 0.158 | 0.032 | -0.054 | -0.028 | 0.104 | 0.032 | 0.133 | 0.104 | 0.022 | 0.009 | 0.075 | -0.018 |
| FADS3 (UniProt Q9Y5Q0) | 0.029 | 0.018 | -0.031 | -0.064 | -0.121 | -0.011 | 0.102 | 0.038 | -0.033 | 0.054 | 0.031 | -0.002 | -0.012 | 0.031 | -0.096 | 0.01 | 0.026 | -0.069 | -0.108 | 0.042 |
| ESYT1 isoform 2 (UniProt Q9BSJ8) | -0.126 | -0.046 | -0.048 | 0 | -0.075 | -0.321 (active) | 0.053 | 0.152 | -0.018 | 0.031 | 0.117 | -0.052 | -0.007 | 0.003 | 0.045 | 0.01 | 0.048 | 0.148 | 0.116 | 0.046 |
| EEF1AKNMT (UniProt Q8N6R0) | -0.081 | -0.116 | -0.026 | 0.141 | -0.097 | -0.199 | 0.127 | 0.354 (active) | -0.029 | 0.13 | 0.078 | -0.037 | 0.031 | 0.026 | -0.026 | 0.084 | 0.062 | 0.075 | 0.04 | 0.076 |
| CYFIP1 (UniProt Q7L576) | -0.001 | -0.019 | -0.07 | -0.013 | -0.056 | -0.042 | -0.013 | 0.001 | 0.009 | 0.026 | 0.012 | 0.005 | 0.017 | 0.035 | -0.043 | 0.026 | 0.019 | 0.006 | -0.005 | 0.038 |
| CUTA isoform 2 (UniProt O60888) | 0.074 | -0.018 | 0.085 | -0.046 | -0.104 | 0.038 | -0.09 | -0.009 | 0.005 | 0.15 | -0.121 | -0.011 | 0.013 | 0.044 | 0.169 | 0 | 0.044 | 0.16 | -0.044 | 0.015 |
| DIP2A (UniProt Q14689) | -0.036 | 0.053 | -0.06 | 0.102 | 0.003 | -0.023 | 0.118 | 0.064 | 0.084 | 0.018 | 0.032 | -0.013 | -0.007 | 0.07 | -0.119 | 0.05 | -0.009 | 0.336 | -0.05 | 0.118 |
| EEF1D isoform 2 (UniProt P29692) | -0.038 | -0.039 | 0.012 | 0.026 | -0.006 | -0.051 | 0.029 | 0.065 | 0.002 | 0.039 | 0.039 | -0.034 | -0.012 | -0.003 | 0.029 | -0.044 | 0.049 | -0.004 | 0.038 | 0.02 |
| DUS2 (UniProt Q9NX74) | 0.014 | 0.041 | -0.063 | 0.033 | -0.161 | 0.043 | 0.044 | -0.001 | 0.035 | -0.1 | -0.028 | -0.022 | -0.022 | 0.04 | -0.015 | -0.004 | 0.099 | 0.039 | 0.062 | -0.062 |
